PubChem BioAssay AID1578 (Sanford-Burnham Center for Chemical Genomics, 2009)
The whole screen tested about 290,000 compounds, of which about 3,000 (1%) were called active. Cut-off read from the data, not from the text of the source: active = inhibition mostly above about 36% (no sharp cut-off); inactive = mostly below about 34%. The full list was thinned out, with actives kept by preference.

Test: NOD1 signaling inhibitors, primary screen, cell-based, luminescence, uHTS (AID 1578);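 note: HEK-293T reporter cells stimulated with the NOD1 agonist gamma-tri-DAP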
Details: NOD1-driven NF-kB luciferase reporter cells, at 4 µM, active compounds read high

| Compound | inhibition |
| --- | --- |
| NC(=O)Nc1ccc(C(=O)OCC(=O)N(Cc2ccccc2)C2CCS(=O)(=O)C2)cc1 (centres undefined) | -20.7% (inactive) |
| N#Cc1cc(Cl)c(NCC2CCCO2)cc1C#N (centres undefined) | 83.4% (active) |
| Cc1cccc(CSc2ncnc3nc[nH]c23)c1 | -13.3% (inactive) |
| COCc1cc(S(=O)c2ccc(Cl)cc2)nc(C)n1 (centres undefined) | 84.6% (active) |
| O=C(O)c1cccc(NS(=O)(=O)c2cc(S(=O)(=O)c3ccc(Cl)cc3)ccc2Cl)c1 | 0.3% (inactive) |
| CCC1CCCCN1C(=O)CCCc1ccccc1 (centres undefined) | -21% (inactive) |
| COC(=O)c1ccc(CNC(=O)N2CCN(S(=O)(=O)c3ccc(C)cc3)CC2)cc1 | -19.3% (inactive) |
| COc1ccc(N(CC(=O)NC2CCCCC2)C(=O)c2snc(C(N)=O)c2N)cc1 | -27.6% (inactive) |
| CCOc1ccc(N2C(=O)CC(NCCNc3ccc(C(=O)c4cccs4)cc3)C2=O)cc1 (centres undefined) | -13.5% (inactive) |
| COc1ccc(CNC(=S)Nc2ccccc2-c2ccccc2)cc1 | -26.8% (inactive) |
| CCN1CCN(Cc2ccc(NC(=O)c3ccc(C)c(NC(=O)c4nccn4C)c3)cc2C(F)(F)F)CC1 | 7.7% (inactive) |
| O=c1c[n+]([O-])c2ccccc2n1OCc1ccccn1 | 0.2% (inactive) |
| CCS(=O)CCSc1nc2ccccc2s1 (centres undefined) | -10.5% (inactive) |
| CC(=O)CSc1ncnc2sc3c(c12)CCC3 | 13.2% (inactive) |
| CCC(C)(C)c1ccc(OCCCC[n+]2ccccc2)c(C(C)(C)CC)c1 | 11.8% (inactive) |
| N#CC(c1ccc(Cl)cc1)c1ccc2c(C(F)(F)F)cc(C(F)(F)F)nc2n1 (centres undefined) | 39.5% (inactive) |
| COc1ccccc1N1CCN(C(=O)C2CC=CCC2C(=O)O)CC1 (centres undefined) | -7.7% (inactive) |
| COc1ccc(CCNC(=O)c2cc3sccc3n2C)cc1OC | 5.4% (inactive) |
| CCOC(=O)c1cnc2ccc(OCC)cc2c1NCc1ccccc1OC | 72.7% (active) |
| O=C(NC1=NCCS1)c1cc(-c2cccc(Br)c2)nc2ccccc12 | -10.6% (inactive) |
| CC(=O)N1[C@H](Cc2ccccc2)C=C[C@]1(C)C(=O)NCCN1CCOCC1 | 22.4% (inactive) |
| CCn1c(C)nc2cc(C(=O)NNC(=O)Nc3cccc(Cl)c3)ccc21 | -5.3% (inactive) |
| O=C(CSc1nccc(=O)[nH]1)NC1CCCC1 | -1.9% (inactive) |
| CS(=O)(=O)N(CC(=O)NCC1CCCO1)c1cccc([N+](=O)[O-])c1 (centres undefined) | -15% (inactive) |
| C=CCNc1nc(Nc2ccc(OC)cc2)nc(OCC)n1 | -7.5% (inactive) |
| CCN(CC)S(=O)(=O)c1cc(NC(=O)Cn2ncc(Cl)c(Cl)c2=O)ccc1C | 62.3% (active) |
| C=CCNC(=S)N/N=C/c1ccc(C(F)(F)F)cc1 | 52.7% (active) |
